# Records with an inconclusive call do not appear. Calls of active or inactive are those of the source. Unless noted, how the calls were made is not given here.
# Experiments:
# [1] = qHTS profiling of the MIPE4 collection as inhibitors of Plasmodium falciparum (3D7) proliferation (AID 743344);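 further: scaled between DMSO vehicle wells and 0.29 µM artemisinin as full inhibition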; conditions: P. falciparum 3D7 in erythrocytes, SYBR Green DNA fluorescence, 72 h; at 28.5 µM unless noted
# Method in brief: (§1)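 Parasite DNA was quantified by SYBR Green I fluorescence (ex 485, em 535 nm) after overnight lysis in saponin/Triton buffer at room temperature. Cultures at 0.3% parasitemia and 2.5% hematocrit were first exposed to compound for 72 h at 37 C; signals were normalised to artemisinin (0.29 uM) and vehicle wells.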
# [2] = qHTS profiling of the MIPE4 collection as inhibitors of Plasmodium falciparum (DD2) proliferation (AID 743345); conditions: P. falciparum Dd2 in erythrocytes, SYBR Green DNA, 72 h; at 28.5 µM unless noted
# Method in brief: as §1
# [3] = qHTS profiling of the MIPE4 collection as inhibitors of Plasmodium falciparum (DD2) proliferation (Rep 2) (AID 743346); conditions: P. falciparum Dd2 in erythrocytes, SYBR Green DNA, 72 h; at 28.5 µM unless noted
# Method in brief: as §1
# [4] = qHTS profiling of the MIPE4 collection as inhibitors of Plasmodium falciparum (HB3) proliferation (AID 743347);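 further: plate controls were DMSO vehicle wells for no effect and artemisinin wells for full effect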; conditions: P. falciparum HB3 in erythrocytes, SYBR Green DNA, 72 h; at 28.5 µM unless noted
# Method in brief: as §1
# [5] = High-throughput drug toxicity screening in the BPDCN cell line Gen2.2 (AID 1224824); conditions: Gen2.2 BPDCN cells; at 45.8 µM (top of the series) unless noted;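 further: cells exposed to compounds for 48 h before reading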
# Method in brief: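 CellTiter-Glo luminescence read after 48 h compound exposure at 37 C defines viability; percent activity set with DMSO as 100% and bortezomib (9.2 uM final) as 0%. 500 exponentially growing cells per well, RPMI plus 10% FBS.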
# [6] = High-throughput drug toxicity screening in the BPDCN cell line Cal-1 (AID 1224825); conditions: Cal-1 BPDCN cell viability, qHTS; at 45.8 µM (top of the series) unless noted
# Method in brief: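 CellTiter-Glo luminescence after 48 h compound exposure; percent activity scaled with DMSO as 100% and bortezomib (9.2 uM final) as 0%. Cal-1 cells seeded at 500/well in RPMI, 10% FBS, no phenol red.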
# [7] = qHTS assay for measurement of the activity of small molecule inhibitors on Zika virus induced Caspase-3 activity in human iPSC derived neural progenitor cells (hNPCs) (AID 1224857; active means well fitted curve in the direction sought with a large enough effect; an effect the other way counts as inactive or inconclusive; further: nearly all actives have a fitted effect of over 65% in size; further: potency means the concentration at half of the fitted maximal effect)
# Method in brief: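 Quantitative HTS format: human iPSC neural progenitors, 1 h compound pretreatment, ZIKV 2 FFU/cell for 6 h at 37 C. Percent inhibition derived from luminescent caspase-3/7 signal between uninfected and infected controls.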
# [8] = qHTS Assay for Identifying Gametocytocidal Compounds (AID 743244; active means well fitted curve in the direction sought with a large enough effect; an effect the other way counts as inactive or inconclusive; further: potency means the concentration at half of the fitted maximal effect;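 on max response: on the % scale 0 is the no-effect control and ±100 the full control effect; actives lower the fluorescent signal which means gametocytes are killed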); conditions: P. falciparum 3D7 stage III-V gametocytes, alamarBlue, 72 h; max response: stronger effect = lower value
# Method in brief: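 A resazurin-based viability read-out was applied to mature P. falciparum gametocytes: 72 h compound treatment, then 24 h dye incubation, with falling fluorescence signalling gametocytocidal effect.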
# [9] = qHTS profiling for inhibitors of Plasmodium falciparum (3D7) proliferation (AID 743322);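 further: infected erythrocytes exposed to compound for 72 h before lysis; 100% = DMSO vehicle wells and 0% = 0.29 µM artemisinin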; conditions: P. falciparum 3D7 proliferation; at 28.7 µM (top of the series)
# Method in brief: as §1
# [10] = qHTS profiling for inhibitors of Plasmodium falciparum (DD2) proliferation (AID 743323); conditions: lower = more inhibition; at 28.7 µM (top of the series)
# Method in brief: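 Parasite DNA quantified by SYBR Green fluorescence (ex 485, em 535 nm) after saponin/Triton lysis and overnight dark incubation. Cultures: 0.3% parasitemia, 2.5% hematocrit, 72 h, 37 C; data scaled between DMSO and 0.29 uM artemisinin.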
# [11] = qHTS profiling for inhibitors of Plasmodium falciparum (HB3) proliferation (AID 743324; active means well fitted curve in the direction sought with a large enough effect; an effect the other way counts as inactive or inconclusive;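 further: 100% = DMSO vehicle wells and 0% = artemisinin-treated control wells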); conditions: Plasmodium falciparum HB3 blood-stage proliferation; at 28.7 µM (top of the series)
# Method in brief: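 SYBR Green fluorescence (485 ex/535 em) of lysed cultures, incubated overnight at room temperature in the dark, quantifies parasite DNA. Infected erythrocytes at 0.3% parasitemia and 2.5% hematocrit were exposed 72 h; values normalized to DMSO and 0.29 uM artemisinin controls.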
# [12] = qHTS assay for measurement of the activity of small molecule inhibitors on Zika virus induced Caspase-3 activity in human astrocytoma cells (AID 1224859; active means well fitted curve in the direction sought with a large enough effect; an effect the other way counts as inactive or inconclusive; further: potency means the concentration at half of the fitted maximal effect)
# Method in brief: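 Readout is luminescence from Caspase-Glo 3/7 added after a 6 h ZIKV infection (2 FFU/cell) of compound-pretreated (1 h) SNB-19 cells; data expressed as % inhibition versus uninfected and infected wells.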
# [13] = qHTS for Activators of Parkin Expression: LOPAC Validation Assay (FLuc Reporter) (AID 720573; active means well fitted curve in the direction sought with a large enough effect; an effect the other way counts as inactive or inconclusive; further: potency means the concentration at half of the fitted maximal effect); conditions: Cell line, PRKN promoter firefly luciferase reporter
# Method in brief: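 FLuc signal from Parkin-promoter coincidence reporter neuronal cells, normalized to DMSO and positive control (100%). Cells (1,500/well) pre-incubated 24 h, then exposed to LOPAC compounds in 7-point dose response for 24 h at 37 C, 5% CO2.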
# [14] = target: T1, Hexokinase-4 (Homo sapiens) + Glucokinase regulatory protein (Homo sapiens) (UniProt P35557+Q14397); experiment: qHTS assay for inhibitors of recombinant human GCK-GKRP interaction: Diaphorase-coupled assay (AID 743205; active means well fitted curve in the direction sought with a large enough effect; an effect the other way counts as inactive or inconclusive)
# Method in brief: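 A kinetic fluorescence read (Ex 525/Em 590 nm, every minute for 30 minutes) tracked resorufin from a G6PDH-diaphorase coupled GCK reaction. It contained 10 nM GST-GCK, 10 nM FLAG-GKRP, 5 mM glucose, 0.4 mM ATP in Hepes pH 7.6. Normalized to with/without-enzyme DMSO controls.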
# [15] = target: T1, Hexokinase-4 (Homo sapiens) + Glucokinase regulatory protein (Homo sapiens); experiment: qHTS assay for inhibitors of recombinant human GCK-GKRP interaction: ADP-Glo assay (AID 743206; active means well fitted curve in the direction sought with a large enough effect; an effect the other way counts as inactive or inconclusive;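 further: plate controls were DMSO plus enzyme for no effect and no enzyme for full effect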)
# Method in brief: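 Pin-transferred compounds meet a 15 nM GST-GCK/15 nM FLAG-GKRP/2 uM S6P mix (dispense concentrations). ATP is then added to 0.4 mM final with 5 mM glucose, and the reaction runs 60 min at room temperature. ADP is quantified luminescently.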
# [16] = target: T1, Hexokinase-4 (Homo sapiens) + Glucokinase regulatory protein (Homo sapiens); experiment: qHTS assay for inhibitors of recombinant human GCK-GKRP interaction: HTRF assay (AID 743207; active means well fitted curve in the direction sought with a large enough effect; an effect the other way counts as inactive or inconclusive;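 further: 0% = DMSO with GCK present and -100% = DMSO wells lacking GCK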)
# Method in brief: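 After 60 min equilibration at room temperature with anti-FLAG XL665 and anti-GST antibodies, FRET ratio (665/615 nm, excitation 320 nm) was read. Proteins: GST-GCK and FLAG-GKRP, each 5 nM, plus 2 uM S6P, pH 7.1 buffer; GCK-free wells define minimum signal.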
# T1 sequence (P35557 whole entry, looked up): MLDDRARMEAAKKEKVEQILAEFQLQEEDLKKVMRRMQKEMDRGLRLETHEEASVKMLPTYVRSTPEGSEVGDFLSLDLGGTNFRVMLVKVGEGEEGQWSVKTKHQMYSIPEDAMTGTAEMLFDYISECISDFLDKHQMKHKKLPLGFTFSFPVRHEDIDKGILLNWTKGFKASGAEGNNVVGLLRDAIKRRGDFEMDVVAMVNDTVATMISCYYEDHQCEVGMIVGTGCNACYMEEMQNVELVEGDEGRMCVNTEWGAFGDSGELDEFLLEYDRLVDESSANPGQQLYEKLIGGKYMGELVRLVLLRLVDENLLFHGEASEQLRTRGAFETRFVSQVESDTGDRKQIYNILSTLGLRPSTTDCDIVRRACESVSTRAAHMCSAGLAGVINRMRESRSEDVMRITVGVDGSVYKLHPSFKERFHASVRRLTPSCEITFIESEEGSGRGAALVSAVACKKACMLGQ
# T1 sequence (Q14397 whole entry, looked up): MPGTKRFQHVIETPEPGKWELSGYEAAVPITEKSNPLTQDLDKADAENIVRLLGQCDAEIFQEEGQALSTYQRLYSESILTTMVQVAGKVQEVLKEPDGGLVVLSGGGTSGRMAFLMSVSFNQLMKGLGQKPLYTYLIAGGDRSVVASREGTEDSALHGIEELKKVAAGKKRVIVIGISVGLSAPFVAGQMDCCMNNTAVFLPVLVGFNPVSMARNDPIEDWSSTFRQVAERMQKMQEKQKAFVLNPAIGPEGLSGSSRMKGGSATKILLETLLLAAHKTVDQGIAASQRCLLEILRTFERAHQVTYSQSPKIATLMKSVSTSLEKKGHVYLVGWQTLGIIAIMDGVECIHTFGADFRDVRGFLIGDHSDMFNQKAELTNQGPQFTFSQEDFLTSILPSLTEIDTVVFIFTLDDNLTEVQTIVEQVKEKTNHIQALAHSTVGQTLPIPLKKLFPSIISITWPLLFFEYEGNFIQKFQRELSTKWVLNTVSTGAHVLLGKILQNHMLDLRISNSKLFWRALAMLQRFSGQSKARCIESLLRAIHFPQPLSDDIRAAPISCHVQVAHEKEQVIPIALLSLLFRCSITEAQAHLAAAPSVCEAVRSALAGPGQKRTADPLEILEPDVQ
compound,measurement,setting,value
Cc1cn2cc(C(=O)N(C)CCO)cc(N[C@@H]3CCOc4cccc(C)c43)c2n1,"parasite growth, % of DMSO control",[1],33.4%
same,"parasite growth remaining, % of DMSO control (lower = more inhibition)",[2],86.7%
same,"parasite growth, % of control (lower = inhibition)",[3],47.2%
same,"growth, % of control",[4],47.6%
same,"cell viability, % of control (lower = more cytotoxic)",[5],152%
same,viability (% of control),[6],114%
same,Potency,[7],inactive
Cc1cnc(Nc2ccc(F)cc2Cl)nc1-c1c[nH]c(C(=O)N[C@H](CO)c2cccc(Cl)c2)c1,max response,[8],-28.2% (inactive)
same,remaining parasite growth % (stronger effect = lower value),[9],7.37%
same,"activity, percent of control",[10],17.2%
same,"remaining proliferation (% of control), lower = more inhibition",[11],6.37%
same,"parasite growth, % of DMSO control",[1],7.48%
same,"parasite growth remaining, % of DMSO control (lower = more inhibition)",[2],8.92%
same,"parasite growth, % of control (lower = inhibition)",[3],12.8%
same,"growth, % of control",[4],11.5%
same,"cell viability, % of control (lower = more cytotoxic)",[5],4.9%
same,viability (% of control),[6],1.37%
same,Potency,[12],inactive
N#CCNC(=O)c1ccc(-c2ccnc(Nc3ccc(N4CCOCC4)cc3)n2)cc1,remaining parasite growth % (stronger effect = lower value),[9],5.35%
same,"activity, percent of control",[10],14%
same,"remaining proliferation (% of control), lower = more inhibition",[11],10.2%
same,"parasite growth, % of DMSO control",[1],4.16%
same,"parasite growth remaining, % of DMSO control (lower = more inhibition)",[2],12.8%
same,"parasite growth, % of control (lower = inhibition)",[3],13.1%
same,"growth, % of control",[4],4.94%
same,"cell viability, % of control (lower = more cytotoxic)",[5],55.1%
same,viability (% of control),[6],32.6%
same,Potency,[7],inactive
CC(C)c1nn(-c2c(Cl)cccc2Cl)c2nc(Cc3ccc(OCCO)cc3)[nH]c(=O)c12,"parasite growth, % of DMSO control",[1],20.8%
same,"parasite growth remaining, % of DMSO control (lower = more inhibition)",[2],62%
same,"parasite growth, % of control (lower = inhibition)",[3],27.3%
same,"growth, % of control",[4],21.7%
same,"cell viability, % of control (lower = more cytotoxic)",[5],3.64%
same,viability (% of control),[6],2.52%
same,Potency,[7],inactive
O=c1c2ccccc2nc2n1CCc1c-2[nH]c2ccccc12,Potency,[13],0.82 µM (active)
same,outcome,[14],inactive
same,outcome,[15],inactive
same,outcome,[16],inactive
same,max response,[8],16.8% (inactive)
same,"parasite growth, % of DMSO control",[1],85.9%
same,"parasite growth remaining, % of DMSO control (lower = more inhibition)",[2],88.1%
same,"parasite growth, % of control (lower = inhibition)",[3],167%
same,"growth, % of control",[4],85.6%
same,"cell viability, % of control (lower = more cytotoxic)",[5],35%
same,viability (% of control),[6],72.9%
same,Potency,[12],7.94 µM (active)
Clc1cccc(-n2nnnc2NCc2ccccc2Oc2ccccn2)c1Cl,"cell viability, % of control (lower = more cytotoxic)",[5],100%
same,viability (% of control),[6],100%
same,Potency,[12],inactive
NC1(Cc2ccc(Cl)cc2)CCN(c2ncnc3[nH]ccc23)CC1,"parasite growth, % of DMSO control",[1],19.2%
same,"parasite growth remaining, % of DMSO control (lower = more inhibition)",[2],31.6%
same,"parasite growth, % of control (lower = inhibition)",[3],23.9%
same,"growth, % of control",[4],5.59%
same,"cell viability, % of control (lower = more cytotoxic)",[5],12.2%
same,viability (% of control),[6],22.9%
same,Potency,[7],inactive
COCCn1c2c([n+](Cc3cnccn3)c1C)C(=O)c1ccccc1C2=O,remaining parasite growth % (stronger effect = lower value),[9],-1.59%
same,"activity, percent of control",[10],-0.193%
same,"parasite growth, % of DMSO control",[1],9.02%
same,"parasite growth remaining, % of DMSO control (lower = more inhibition)",[2],6.3%
same,"parasite growth, % of control (lower = inhibition)",[3],11.6%
same,"growth, % of control",[4],6.61%
same,"cell viability, % of control (lower = more cytotoxic)",[5],9.73%
same,viability (% of control),[6],3.5%
same,Potency,[7],0.418 µM (active)
O=C(Nc1cn[nH]c1-c1nc2ccc(CN3CCOCC3)cc2[nH]1)NC1CC1,"parasite growth, % of DMSO control",[1],5.31%
same,"parasite growth remaining, % of DMSO control (lower = more inhibition)",[2],12.9%
same,"parasite growth, % of control (lower = inhibition)",[3],8.07%
same,"growth, % of control",[4],4.19%
same,"cell viability, % of control (lower = more cytotoxic)",[5],4.46%
same,viability (% of control),[6],3.55%
same,Potency,[7],inactive
O=C(Nc1nc2cccc(-c3ccc(CN4CCS(=O)(=O)CC4)cc3)n2n1)C1CC1,"parasite growth, % of DMSO control",[1],64.7%
same,"parasite growth remaining, % of DMSO control (lower = more inhibition)",[2],97.6%
same,"parasite growth, % of control (lower = inhibition)",[3],62.8%
same,"growth, % of control",[4],73.9%
same,"cell viability, % of control (lower = more cytotoxic)",[5],107%
same,viability (% of control),[6],9.42%
same,Potency,[7],inactive
CC(NCc1ccc2c(c1)nc(NC(=O)c1ccc(-c3cn[nH]c3)s1)n2CC(C)(C)O)C(C)(C)C (stereo not given),Potency,[8],9.35 µM (active)
same,remaining parasite growth % (stronger effect = lower value),[9],-1.9%
same,"activity, percent of control",[10],-0.339%
same,"parasite growth, % of DMSO control",[1],5.17%
same,"parasite growth remaining, % of DMSO control (lower = more inhibition)",[2],7.07%
same,"parasite growth, % of control (lower = inhibition)",[3],9.25%
same,"growth, % of control",[4],3.84%
same,"cell viability, % of control (lower = more cytotoxic)",[5],2.71%
same,viability (% of control),[6],2.63%
same,Potency,[7],inactive
